Assay outcomes as filed in PubChem.
Rows were chosen to be rich in hits. Some 4.7% of all compounds tested hit in one or more screens of this group.
TRHR PAM: allosterically enhances the human TRH receptor; P34981; TRHR cells, fluo-8 calcium fluorescence, EC20 TRH enhancement; enhancement, % at 2 µM; actives 0.66% (n = 360,000); in the data active means enhancement above about 30%; further: 0% is about no effect
Target sequence (P34981 whole entry, looked up): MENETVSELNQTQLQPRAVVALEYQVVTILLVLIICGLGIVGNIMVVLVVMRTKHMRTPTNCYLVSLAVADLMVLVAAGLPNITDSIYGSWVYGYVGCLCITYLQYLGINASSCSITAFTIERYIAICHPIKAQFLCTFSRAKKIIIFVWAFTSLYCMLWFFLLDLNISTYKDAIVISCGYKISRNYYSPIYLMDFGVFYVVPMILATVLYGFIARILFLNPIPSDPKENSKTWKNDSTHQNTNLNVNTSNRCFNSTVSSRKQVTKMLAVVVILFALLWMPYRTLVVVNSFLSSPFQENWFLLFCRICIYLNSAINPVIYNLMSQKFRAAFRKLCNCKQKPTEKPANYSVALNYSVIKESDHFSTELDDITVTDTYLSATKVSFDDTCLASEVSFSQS
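Enhancer read-out: after compound pinning and an initial kinetic agonist-mode read, an EC20 of TRH (10 nM final) was injected and fluo-8 calcium signal (Ex 480/Em 530) followed at 1 s/cycle for 100 cycles in TRHR-expressing cells.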
D1 antag: human D1 dopamine receptor antagonism | P21728 | HEK293 TREx D1 cells, calcium flux, dopamine EC80; hits give low values | activity change, negative = inhibition, % at 10 µM | actives 3.2% (n = 360,000) | AID 504652; in the data active means activity change below about -30%; further: on the % scale 0 is the no-effect control and ±100 the full control effect
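Antagonism measured as reduced calcium response to an EC80 dopamine addition following 180 s compound pre-read; cells were inducible HEK293 Trex D1 plated overnight at 30 C, read kinetically at 1 cycle/sec.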
D1 PAM: enhances dopamine response at the human D1 receptor | P21728 | HEK293 TREx D1 cells, calcium flux, dopamine EC20 potentiation | potentiation, % at 10 µM | actives 0.036% (n = 360,000) | AID 504651; in the data active means potentiation above about 30%; further: 0% is about no effect
D1 ag: human D1 receptor agonism | P21728 | activation, % at 2 µM | AID 504660 | actives 1% (n = 360,000) | HEK293 T-REx D1 cells, calcium flux, agonist mode; further: 0% is about no effect
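Inducible HEK293 T-REx D1 cells, force-coupled to calcium signalling, were plated at 4000 cells/well with tetracycline and held overnight at 30 C. After no-wash calcium dye loading, compound-evoked calcium rise over 180 s flagged agonists.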
TRHR ag: TRH receptor (human) agonism; actives 0.18% (n = 360,000); activation, % at 2 µM; P34981; TRHR cells, calcium flux fluo-8, FDSS agonist mode; further: 0% is about no effect
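TRHR-expressing cells, plated overnight in medium with 10% serum, were loaded with fluo-8 calcium dye at room temperature. After a 10 s baseline, library compound was pin-added and calcium release was recorded kinetically (ex 480/em 530) as agonist response.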
* = called active by the depositor. Unless noted, no stated cut-off is given here; in the data, active means activation above about 30%; inactive means the rest.

Cc1cccn2c(=O)c(C(=O)NCCc3ccccc3)cnc12 was read as TRHR PAM -5, D1 antag 22, D1 PAM -3, D1 ag 1 and TRHR ag 0.
For CC(=O)Nc1ccc(S(=O)(=O)N2CCOCC2)cc1 the results were TRHR PAM -5, D1 antag 1, D1 PAM -6, D1 ag 5 and TRHR ag 1.
For COc1ccc(-c2cc3c(=O)n(CC(=O)Nc4cc(C)ccc4C)ccn3n2)cc1 the results were TRHR PAM 4, D1 antag 13, D1 PAM 2, D1 ag 0 and TRHR ag 1.
Cc1ccc(-n2nnnc2-c2ccccc2)cc1 was read as TRHR PAM -2, D1 antag -5, D1 PAM -3, D1 ag 6 and TRHR ag -2.
O=C(CNC(=O)c1ccccc1)N/N=C/c1ccccc1Cl was read as TRHR PAM -6, D1 antag -3, D1 PAM 32*, D1 ag 0 and TRHR ag 0.
Screening CCS(=O)(=O)NCCc1sc2nc(-c3ccc(OC)cc3)nn2c1C returned TRHR PAM -4, D1 PAM -1, D1 ag 5 and TRHR ag 0.
For O=C(NCc1cc(C(F)(F)F)cc(C(F)(F)F)c1)C1CC(c2cccc([N+](=O)[O-])c2)=NO1 (centres undefined) the results were TRHR PAM 10, D1 antag -54*, D1 PAM -9, D1 ag 9 and TRHR ag -1.
Clc1ccc(-c2nnc3n2CCCS3)cc1 was read as TRHR PAM 34*, D1 antag 23, D1 PAM -1, D1 ag 1 and TRHR ag -1.
Screening S=C(Nc1ccc2nsnc2c1)N1CCCCCC1 returned TRHR PAM 1, D1 antag -15, D1 PAM -1, D1 ag 7 and TRHR ag 0.
`COc1ccc(/C=C/CN2CCN(CCc3ccccc3)C(CCO)C2)cc1` (centres undefined) gave TRHR PAM 39*, D1 antag 0, D1 PAM -4, D1 ag 6 and TRHR ag 0.
For CCc1ccccc1N(CC(=O)NCCc1ccccc1)C(=O)CCC(=O)Nc1ccccn1 the results were TRHR PAM -2, D1 antag -30*, D1 PAM -12, D1 ag 40* and TRHR ag -1.
`COc1ccc(NC(=O)c2sc3nc(-c4cc5ccc(OC)cc5oc4=O)[nH]c(=O)c3c2C)cc1` gave TRHR PAM 6, D1 antag 8, D1 PAM -4, D1 ag 0 and TRHR ag 0.
COc1cccc(CNC(=O)c2ccc(CS(=O)(=O)Cc3ccccc3C)o2)c1 was read as TRHR PAM -3, D1 antag 15, D1 PAM -3, D1 ag 9 and TRHR ag 0.
Cc1ccc(-c2csc3nc(-c4ccncc4)[nH]c(=O)c23)cc1 was read as TRHR PAM 2, D1 antag -34*, D1 PAM -15, D1 ag 10 and TRHR ag 0.
`CCCNC(=S)N1CCN(c2nc(-c3ccc(C)cc3)cs2)CC1` gave TRHR PAM 24, D1 antag -35*, D1 PAM -5, D1 ag 7 and TRHR ag 0.
Screening Cc1noc2ncnc(NCCc3ccccc3)c12 returned TRHR PAM -12, D1 antag -23, D1 PAM -2, D1 ag 23 and TRHR ag 2.
Screening Cc1ccccc1CC(=O)NCCN1CCCCC1 returned TRHR PAM -3, D1 antag 2, D1 PAM 0, D1 ag 3 and TRHR ag 1.
`C#CCOCCOCCOCCNc1nc(N2CCN(C(=O)CCCCCCCCCCNC(=O)[C@H](CCC(=O)O)n3cc(CCCCCN)nn3)CC2)nc(N2CCN(C(=O)CCCCCCCCCCNC(=O)[C@@H]([C@H](C)O)n3cc(C)nn3)CC2)n1` gave TRHR PAM 0, D1 antag 4, D1 PAM 1, D1 ag 28 and TRHR ag 0.
For COC(=O)c1nc(Cl)c(Cl)c(N)c1Cl the results were TRHR PAM -1, D1 antag -31*, D1 PAM -3, D1 ag 0 and TRHR ag 0.
`CCCCCCOc1ccc(-c2nc3ccc(Br)cc3c(=O)o2)cc1` gave TRHR PAM 2, D1 antag 2, D1 PAM -1, D1 ag 2 and TRHR ag -1.
Screening O=C(COc1ccc2c3c(c(=O)oc2c1)CCCC3)NCCN1CCOCC1 returned TRHR PAM 13, D1 antag -12, D1 PAM -3, D1 ag 2 and TRHR ag 0.
Screening O=C(CSc1nc2sc3c(c2c(=O)[nH]1)CCCC3)Nc1ccccc1F returned TRHR PAM -7, D1 antag -11, D1 PAM 1, D1 ag 5 and TRHR ag 1.
For COc1ccc(Cn2cc(S(=O)(=O)c3ccc(Cl)cc3)c(=O)c3cc4c(cc32)OCO4)cc1 the results were TRHR PAM 17, D1 antag -42*, D1 PAM 0, D1 ag 0 and TRHR ag 0.
`O=C(NCCCN1CCOCC1)c1ccc(-n2nc(C(F)(F)F)cc2-c2cccs2)cc1` gave TRHR PAM 10, D1 antag -25, D1 PAM -10, D1 ag 62* and TRHR ag -1.
For COc1ccc(OC)c(CCNC(=O)CN2C(=O)COc3ccc(S(=O)(=O)N4CCCCCC4)cc32)c1 the results were TRHR PAM -11, D1 antag 2, D1 PAM -1, D1 ag 2 and TRHR ag -1.
For Cc1ccccc1-n1nc(CO)c(C(=O)NCCc2ccccc2)n1 the results were TRHR PAM 0, D1 antag 1, D1 PAM 0, D1 ag -1 and TRHR ag -3.
COc1ccc(CNC(C)CCc2ccccc2)cc1 (centres undefined) was read as TRHR PAM 1, D1 antag 1, D1 PAM -1, D1 ag 17 and TRHR ag 0.
COc1ccc2cc1Oc1ccc(cc1)CC1c3c(cc(OC)c4c3Oc3cc5c(cc3O4)CCNC5C2)CCN1C (centres undefined) was read as TRHR PAM 1, D1 antag -41*, D1 PAM -12, D1 ag 5 and TRHR ag -1.
Screening O=C(COC(=O)CSc1ccc([N+](=O)[O-])cc1)NCCc1ccccc1 returned TRHR PAM 0, D1 antag -34*, D1 PAM -14, D1 ag 9 and TRHR ag -1.
`Cc1cc(C)cc(NC(=O)CN2C(=O)c3ccccc3Sc3ncccc32)c1` gave TRHR PAM 6, D1 antag 4, D1 PAM -3, D1 ag 5 and TRHR ag 0.
